# Most compounds without a hit are left out; they make up all but 0.5% or so of the library.
# TRPV1 agonist: HTS Assay for Compounds that Act as Agonists of the Vanilloid Receptor 1. Transient receptor potential cation channel subfamily V member 1 (Homo sapiens), Q8NER1. TRPV1-expressing cells, Fluo-8 calcium influx, agonist mode. activation, % at 8.33 µM. 320,000 compounds, 0.19% hits. AID 540275, 2011; in the data active = activation above about 80%; inconclusive = between about 30% and that limit
#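 TRPV1-expressing cells were cultured overnight at 35.5C and loaded with Fluo-8 calcium dye for 40 to 90 min at room temperature. After a 10 s baseline, compound was added and calcium influx was read kinetically for 3 min (ex 480/em 520 nm).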
# AT treatment: qHTS Assay for Identifying a Potential Treatment of Ataxia-Telangiectasia. F2112 A-T fibroblasts, KAP-1 phosphorylation AlphaLISA; neocarzinostatin DNA damage 30 min before lysis. Potency, µM (highest dose often 57.5 µM), actives largely listed as activators. 320,000 compounds, 0.19% hits; also: nearly all actives have a fitted effect of over 45% in size
#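 ATM-like activity read as KAP-1 phosphorylation via AlphaLISA donor/acceptor antibody pairs after lysis and 6 hr at 25C. Cells were ATM-null patient fibroblasts (F2112, hTERT), dosed 60 min, then exposed to the DSB inducer NCS for 30 min.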
# TRPML1 agonist: qHTS for Agonists of the Human Mucolipin Transient Receptor Potential 1 (TRPML1); TRPML1-expressing cells, Ca2+ dye fluorescence, FDSS; activation, % (concentration not given with the values); AID 624414, 2012; Mucolipin-1 (Homo sapiens), Q9GZU1; 410,000 compounds, 0.12% hits; in the data active = activation above about 50%; inconclusive = mostly about 30% to 49%
#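 Calcium fluorescence on an FDSS kinetic reader gave the read-out. Tet-induced TRPML1-DL cells were plated overnight, dye-loaded (Ca8 with quencher, 45-90 min, room temperature, dark), then read 110 s after compound addition, and again 110 s after 4uM final 54-4 (EC80).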
# TRPV1 potentiator: HTS Assay for Compounds that Act as Potentiators of the Vanilloid Receptor 1; Transient receptor potential cation channel subfamily V member 1 (Homo sapiens), Q8NER1; TRPV1-expressing cells, Fluo-8 calcium influx, capsaicin EC20 potentiation; potentiation, % at 8.33 µM; 320,000 compounds, 0.02% hits; AID 540277, 2011; in the data active = potentiation above about 80%; inconclusive = between about 30% and that limit
#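 TRPV1-expressing cells were cultured overnight at 35.5C and loaded with Fluo-8 calcium dye for 40 to 90 min at room temperature. After a 10 s baseline, compound was added and calcium influx was read kinetically for 3 min (ex 480/em 520 nm).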
# RGS4 inhibitor: Inhibitors of Regulator of G Protein Signaling (RGS) 4: qHTS. Regulator of G-protein signaling 4 (Homo sapiens), P49798. Transcreener GDP fluorescence polarization, RGS4-accelerated GTP hydrolysis. Potency, µM (highest dose often 114 µM), most hits filed as inhibitors. 390,000 compounds, 0.039% hits. AID 504845, 2011; also: nearly all actives have a fitted effect of over 75% in size
# Target sequence (P49798 whole entry, looked up): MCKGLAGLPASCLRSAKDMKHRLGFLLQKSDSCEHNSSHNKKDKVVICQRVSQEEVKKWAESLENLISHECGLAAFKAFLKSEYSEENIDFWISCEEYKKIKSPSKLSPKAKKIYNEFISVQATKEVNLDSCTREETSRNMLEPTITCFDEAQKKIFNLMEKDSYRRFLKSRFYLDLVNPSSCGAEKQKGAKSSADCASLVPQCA
#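 MLSMR compounds (23 nl, pin-transferred) preincubated 10 min at room temperature with a 500nM (2x) first reagent, then RGS4 at 900nM (2x) plus Transcreener GDP mix added; fluorescence polarization (620/688 nm) read before and after 90 min at 30 °C.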
# TRPML1 blocker: qHTS for Inhibitors of the Human Mucolipin Transient Receptor Potential 1 (TRPML1) | Mucolipin-1 (Homo sapiens), Q9GZU1 | TRPML1-inducible cells, Ca2+ dye fluorescence, FDSS; hits give low values; inhibition of EC80 agonist-evoked calcium signal | activity change, negative = inhibition, % (concentration not given with the values) | 390,000 compounds, 0.02% hits; in the data active = activity change below about -50%; inconclusive = between about -30% and that limit;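 also: stimulus is agonist 54-4 at its EC80 concentration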
#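 Calcium fluorescence in TRPML1-DL cells induced overnight with Tet: a 110 s read after compound pin addition, then a 110 s antagonist read after challenge with 54-4 at 4 uM final (EC80).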
# A number is an active result; n = inactive; u = inconclusive; x = no result shown; ! = a repeat was not active; [ ] = dose if it differs, or a comment. Unless noted, calls follow the shape of the dose curve; as a rule, active = well fitted curve in the direction sought with a large enough effect; inconclusive = small, poorly fitted or top-dose-only effect, or another doubt; inactive = no such curve, though single readings can be large; an effect the other way counts as inactive or inconclusive.
SMILES,TRPV1 agonist,AT treatment,TRPML1 agonist,TRPV1 potentiator,RGS4 inhibitor,TRPML1 blocker
Cc1ccc2c(C)c(C(=O)NCC3CCOCC3)oc2c1C,x,x,n,x,x,n
O=C(CN1C(=O)C2CCCCN2c2ccc(C(=O)N3CCCC3)cc21)NCc1cccc(F)c1 (stereo unspecified),x,x,n,x,n,n
COc1ccc(NC(=O)N2CCCC2)cc1OC,n,n,n,n,n,n
O=C1CC(c2ccccc2)CC(O)=C1C=NCCc1ccccc1 (stereo unspecified),n,n,n,84,n,n
O=C(Nc1ccc2c3c(cccc13)CC2)c1ccc(Br)o1,85,x,n,n,n,n
COc1ccccc1S(=O)(=O)Cc1ccc(C(=O)NCc2ccco2)o1,n,n,n,n,n[11.4 µM],n
O=c1ccc2c(-c3ccccc3)c3ccc(O)cc3oc-2c1,n,u,139,n,n,u
Cc1nc(Cc2ccccc2)sc1CC#N,x,x,n,x,n,n
Cc1ccc(S(=O)(=O)Nc2ccccc2N2CCOCC2)cc1,n,n,64,n,n,n
NC(=S)NCCC[C@H](N)C(=O)O,x,x,x,x,11µM!,x
O=c1cc(-c2ccccc2)oc2cc(O)ccc12,x,x,n,x,n,n
O=C(Nc1ccc(S(=O)(=O)Nc2ncccn2)cc1)c1ccc(F)c(S(=O)(=O)N2CCOCC2)c1,n,28µM,n,n,n,n
Cc1ccc(C)c(OCCC(=O)OCC(=O)NNC(=O)c2ccccc2)c1,n,n,n,n,n,n
O=C(/C=C\Nc1ccc2c(c1)OCO2)c1ccccn1,x,n,n,x,n,n
Cc1cccc2cc(COC(=O)COc3ccccc3)c(=O)[nH]c12,n,22µM,n,n,n,n
Cc1ccc(CNC(=O)CSCc2ccc(F)cc2)cc1,80.6,n,n,n,n,n
CCN1/C(=C/C=C/c2oc3ccc4ccccc4c3[n+]2CC)Oc2ccc3ccccc3c21,n,n,63,n,u,n
Cc1ccc(NC(=O)c2ccc(S(=O)(=O)N3CCCC3)cc2)nc1,86,n,n,n,n,n
C/C(=N\NC(=S)NC(C)C)c1ccccc1,n,n,x,n,n[11.4 µM],x
Cc1cccn2c(/C=N/OCc3cccc(F)c3)c(-c3ccc(Cl)cc3)nc12,x,n,n,x,n,n
CCOc1ccccc1CN1CCNC(=O)C1CC(=O)N(C)Cc1nonc1C (stereo unspecified),n,n,n,n,n,n
Cc1oc(-c2cccs2)nc1CS(=O)CC(=O)NCCc1ccccc1 (stereo unspecified),87.4,n,n,n,n,n
N#Cc1cc(C(=O)c2cc(F)ccc2O)cn(-c2nccs2)c1=O,u,n,124,n,n,n
CCCc1nn(C)c(C(=O)Nc2ccc(C(C)(C)C)cc2)c1Cl,n,35µM,n,n,n,n
CCNc1c2c3c(cccc3n(C)c1=O)C(=O)c1ccccc1-2,86.4,n,66.8,n,n,n
COC(=O)[C@@H](NC(=O)N1CCN(C(=O)C2COc3ccccc3O2)CC1)C(C)C (stereo partly specified),n,n,n,n,n,-60
CC(C)Cn1cc(C(=O)NCc2cccs2)c2c3ccccc3n(C)c2c1=O,n,n,n,n,n,n
Cc1ccc(CNc2cnccn2)s1,n,n,n,n,n,n
COCCNC(=O)c1ccccc1NC(=O)c1nsc2ccccc12,x,x,n,x,n,n
O=C(c1ccc(Cn2c(=S)[nH]c3ccc(Br)cc3c2=O)cc1)N1CCN(C2CCCCC2)CC1,n,n,n,n,n,n

# Compound activity as filed in PubChem BioAssay.
